# Only a selection was taken, and hits are over-represented in it overall.
# CHX counter: affects cycloheximide protein synthesis inhibition readout, counter-screen | cell reporter, cycloheximide protein synthesis inhibition counterscreen | max response, % | actives 12% (n = 300,000); in the data active = max response mostly above about 13%, no sharp cut-off; inactive = mostly below about 14%; also: read at 38.3 µM for the half of the compounds with a filed dose; 0% is about no effect
# Shiga inhibitor: blocks Shiga toxin action in Vero cells; Vero cells, Shiga toxin protein synthesis inhibition reporter; inhibition, % at 38.7 µM; actives 9.2% (n = 290,000); AID 2315; in the data active = inhibition mostly above about 28%, no sharp cut-off; inactive = mostly below about 43%; also: 0% is about no effect
# Giardia FBPA inh: blocks Giardia fructose-bisphosphate aldolase activity; purified Giardia FBPA; actives 0.71% (n = 290,000); Potency, µM (titrated, usually from 59.6 µM), for inactives: at the highest dose activity, negative = inhibition, most hits filed as inhibitors; AID 2451; A8B2U2; also: potency is read from the fitted curve at half-maximal effect; % is scaled to controls: 0 for no effect and ±100 for the full control effect; nearly all actives have a fitted effect of over 55% in size
# Target sequence (A8B2U2 whole entry, looked up): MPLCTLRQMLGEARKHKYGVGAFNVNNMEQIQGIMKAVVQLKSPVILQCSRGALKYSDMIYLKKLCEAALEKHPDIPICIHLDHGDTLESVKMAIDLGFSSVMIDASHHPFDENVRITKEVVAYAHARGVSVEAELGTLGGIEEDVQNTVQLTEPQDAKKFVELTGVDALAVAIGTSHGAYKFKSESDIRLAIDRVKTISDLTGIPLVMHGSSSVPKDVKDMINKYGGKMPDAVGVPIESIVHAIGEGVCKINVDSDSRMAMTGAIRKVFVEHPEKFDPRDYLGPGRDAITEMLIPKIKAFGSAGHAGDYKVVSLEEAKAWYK
#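 Giardia FBPA (40 nM reagent) was preincubated 10 min at RT with compound (up to 57.5 uM final), then substrate plus GAPDH/TPI/NAD/arsenate coupling system with diaphorase/resazurin was added; resorufin fluorescence (525/598 nm) was read after 20 min.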
# LmPK inh: blocks Leishmania mexicana pyruvate kinase activity; actives 0.37% (n = 290,000); Q27686; AID 1721; Potency, µM (doses to about 57.5 µM), inactives show at the top dose activity change, negative = inhibition, most hits filed as inhibitors; purified LmPK, Kinase-Glo ATP luminescence, 1 h; also: potency is read from the fitted curve at half-maximal effect; % is scaled to controls: 0 for no effect and ±100 for the full control effect
#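 Purified LmPK (0.1 nM) with 0.5 mM PEP and 0.1 mM ADP in imidazole buffer pH 7.2 with MgCl2/KCl, 1 h at room temperature. ATP formed was read by luciferase luminescence and normalized to no-enzyme and uninhibited controls.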
# TbPYK inhibitor: T. brucei pyruvate kinase inhibition | Q57TT1 | Potency, µM (highest dose often 76.8 µM), inactives show top-dose activity, negative = inhibition, most hits filed as inhibitors | AID 624173 | TbPYK enzyme, Kinase-Glo Plus ATP luminescence, 45 min | actives 0.12% (n = 410,000); also: potency is read from the fitted curve at half-maximal effect; % is scaled to controls: 0 for no effect and ±100 for the full control effect; nearly all actives have a fitted effect of over 50% in size
#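 In this concentration-response screen, enzyme-free wells defined baseline while DMSO plates tracked drift. Each reaction combined TbPYK, substrate, compound and 130 uM ADP for 45 min at room temperature. Kinase-Glo Plus luminescence gave the signal.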
# RE007 growth inh: less growth of the S. pombe RE007 Vpr strain. actives 0.21% (n = 360,000). S. pombe RE007 Vpr strain, BacTiter-Glo ATP luminescence, 24 h. Potency, µM (top dose mostly 92.2 µM), for inactives: top-dose activity change, negative = less growth, usual class: inhibitors; active = well fitted falling curve with a large enough effect; inconclusive = small, poorly fitted or top-dose-only effect; inactive = no such curve, though single readings can be large or run the other way; also: potency is read from the fitted curve at half-maximal effect; % is scaled to controls: 0 for no effect and ±100 for the full control effect; nearly all actives have a fitted effect of over 50% in size
#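 Fission yeast RE007 carrying one integrated HIV-1 vpr copy, seeded at OD 0.01 in PMG+AL medium with 23 nL pinned compound. Grown 24 h at 30 degrees; viability read by BacTiter-Glo luminescence after 5 min.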
# Numbers without * were called inactive; ? = inconclusive; · = no result shown; [ ] = dose if it differs, or a comment. Unless noted, calls follow the shape of the dose curve; as a rule, active = well fitted curve in the direction sought with a large enough effect; inconclusive = small, poorly fitted or top-dose-only effect, or another doubt; inactive = no such curve, though single readings can be large; an effect the other way counts as inactive or inconclusive.
SMILES,CHX counter,Shiga inhibitor,Giardia FBPA inh,LmPK inh,TbPYK inhibitor,RE007 growth inh
O=C(Nc1cccc(F)c1)c1ccc2oc(=O)n(Cc3ccccc3)c2c1,·,·,·,·,-4%,·
O=C(Nc1ccc2c(c1)OCO2)N1CCN(Cc2ccco2)CC1,13*,12,8%,-7%,-1%,-8%
COc1cc(C)c(C(=O)Oc2cc(C)c(C(=O)O)c(O)c2)c(O)c1,-2,25,11%,9%,-1%,11%
COc1ccc(NC(=O)c2cc3c(=O)n(Cc4cccs4)ccc3nc2C)c(OC)c1,·,·,·,·,0%,·
FC(F)(F)c1cccc(N2CCC(N=CN3CCCCCC3)=N2)c1,39*,49*,0%,1%,0%,-3%
O=C(COc1ccc(F)cc1)Nc1nc2c(s1)CCCC2,38*,70,-10%,5%,-1%,9%
Cc1cc2ccccn2c1C(=O)c1ccccc1Br,6,-8,0%,1%,-1%,-24%
O=C1NCCN/C1=C\C(=O)c1cccc(Br)c1,34*,72*,7%,0%,0%,-25%
CC1COC2=C1C(=O)C(=O)c1c2ccc2c1CCCC2(C)C (centres undefined),36,53*,1.6µM*,·,·,·
CCOc1cc(C(c2c(C)[nH][nH]c2=O)c2c(C)[nH][nH]c2=O)cc([N+](=O)[O-])c1O,-1,-11,-22%,5%,3%,6%
Cc1ccc(-c2c(CN3CCN(c4cc(Cl)ccc4C)CC3)csc2C)cc1,·,·,·,·,0%,·
c1ccc2c(c1)CSc1ccccc1N2,·,·,·,·,-4%,?
COc1cccc(-c2cc(=O)c3ccccc3o2)c1N,·,·,-7%,·,·,·
O=C(Nc1ccc(F)c(Cl)c1)N1CCCCCC1,26*,52*,-5%,-1%,3%,4%
O=C(c1cccs1)c1coc2ccc(O)cc12,75*,81*,3%,-3%,-2%,-9%
CC1/C(=C\c2ccc(Cl)cc2)C(=O)C2CC1C2(C)C (centres undefined),-2,-4,9%,-5%,8%,15%
Cc1cccc(C(=O)N[C@H](C(=O)OCC(=O)NC(=O)c2cccn2C)C(C)C)c1,32*,-6,-9%,-2%,6%,-2%
CC12CN3CC(c4ccccc4)(CN(C1)C3c1ccc(Cl)cc1)C2=O (centres undefined),·,·,·,·,0%,·
CC(C)c1onc(C(=O)Nc2cccc(Cl)c2)c1[N+](=O)[O-],25*,35,-11%,2%,9%,-9%
CC1CCN(C(=S)Nc2ccc(SC(F)F)cc2)CC1,59*,64*,2%,1%,2%,13%
COc1cccc(N2CCN(C(=O)c3ccc4c(Cl)c5c(nc4c3)CCCC5)CC2)c1,·,·,·,·,-8%,·
CCCC(=O)NCc1nc2ccccc2n1CC(=O)c1ccccc1,4,-9,-1%,-4%,8%,1%
Cc1ccc(CNC(=O)Nc2cccc(C)c2)cc1,37*,75*,4%,2%,6%,3%
COc1ccc2sc(NC(=O)NC(=O)c3c(Cl)cccc3Cl)nc2c1,19*,38,-15%,-2%,-2%,-12%
CN1/C(=C\C=O)C(C)(C)c2ccccc21,-2,-2,-4%,5%,-2%,4%
SMILES,CHX counter,Shiga inhibitor,Giardia FBPA inh,LmPK inh,TbPYK inhibitor,RE007 growth inh
O=C(NNC(=S)Nc1ccccc1)Nc1ccccc1,34*,88*,-12%,4%,-9%,14%
Cc1ccc(C)c(Nc2ncnc3onc(C)c23)c1,·,·,·,·,4%,·
COc1ccc(NC(=O)Nc2cc(C)ccc2F)cc1OC,18*,41*,6%,-6%,-11%,9%
O=C(CSCC(=O)c1ccccc1)Nc1ccccc1Cl,13,7,0%,-1%,-2%,3%
O=C(Nc1ccc(Br)cc1C(=O)O)c1ccc2c(c1)C(=O)N(Cc1ccccc1)C2=O,34*,36*,·,-10%,-1%,3%
CCS(=O)(=O)N1Cc2ccccc2CC1C(=O)N(C)Cc1ccc(OC)c(F)c1 (centres undefined),11,3,3%,3%,2%,2%
CC1(C(=O)Nc2cccnc2)Cc2c(-c3cccc(C(F)(F)F)c3)ccnc2O1 (centres undefined),·,·,·,·,0%,-11%
COc1ccc(-c2n[nH]c(=S)n2Cc2ccco2)cc1,1,-5,3%,?,?,5%
CC(NCc1ccc(F)cc1)C(=O)NC1CCCCC1 (centres undefined),7.1*,53*,-7%,1%,-13%,-2%
COCCCNc1oc(/C=C/c2ccccc2)nc1C#N,35*,74*,-7%,0%,13%,-12%
COC(=O)/C=C1\SC(=Nc2ccc(OC)cc2)NC1=O,1,-8,5%,5%,-3%,-17%
Cc1cc(NC(=O)CCc2ccccc2)c([N+](=O)[O-])cc1C,36*,-2,-7%,3%,-2%,-1%
Cc1ccc(OCc2cc(=O)n3c4c(sc3n2)CCCC4)cc1C,·,·,·,·,-2%,·
CC1CCCCN1C(=O)Cc1ccc(Cl)cc1 (centres undefined),14*,19,2%,4%,1%,-1%
CCc1ccc(OCC2c3cc(OC)c(OC)cc3CCN2C(=O)c2ccc(S(=O)(=O)N3CCCC3)cc2)cc1 (centres undefined),·,·,·,·,-4%,·
COc1cccc(OCC(=O)N2CCN(C)CC2)c1,35*,53*,1%,4%,1%,-7%

# Compound activity deposited in PubChem BioAssay by National Center for Advancing Translational Sciences (NCATS).
